# In the supplement of paper PMC13380429:
# Unmarked numbers belong to inactive results.
# System: Vero E6 infected with SARS-CoV-2
# Assay: inhibition of SARS-CoV-2 cytopathic effect; higher = more antiviral protection, active = above 15
# Conditions: 833.33 nM; 48 h
row,Compound,inhibition of SARS-CoV-2 cytopathic effect [%]
1,NC12CC3CC(CC(C3)C1)C2 [amantadine],0.33
2,CCNC(C)CN1CCc2c(c(=O)oc3ccccc23)C1 (centres undefined),-0.78
3,C/C(=N\c1ccccc1N)c1c(C)cc(=O)n(O)c1O,3.65
4,c1ccc(CCNc2nc(-c3ccccc3)cs2)cc1 [fanetizole],-0.64
5,C[C@@H]([C@H](O)c1ccc(O)cc1)N1CCC(Cc2ccccc2)CC1 (racemic) [ifenprodil],0.72

# Same assay, conditions: 10000 nM; 48 h
row,Compound,inhibition of SARS-CoV-2 cytopathic effect [%]
1,COc1cccc(Nc2ncnn3ccc(CN4CC[C@@H](N)[C@H](O)C4)c23)c1,-22.6
2,C[N+](C)(C)CCCCCCCCCC[N+](C)(C)C [decamethonium],-1.94
3,Cc1ccnc2c1NC(=O)c1cccnc1N2C1CC1 [nevirapine],0.49
4,CS(=O)(=O)Nc1ccc(-c2coc3cc(OCc4cccc(C(=O)O)c4)ccc3c2=O)cc1,-0.08
5,CCc1nc2ccc(Cl)cn2c1C(=O)NCc1ccc(N2CCC(c3ccc(OC(F)(F)F)cc3)CC2)cc1,-1.65
6,C=CC1=C(C(=O)O)N2C(=O)[C@@H](NC(=O)/C(=N\O)c3csc(N)n3)[C@H]2SC1 [cefdinir],0.66
7,C[N+]12CCCCC1CCC(=C(c1cccs1)c1cccs1)C2 (centres undefined) [tiquizium],-3.03
8,Cc1cc(OCCCS(C)(=O)=O)cc(C)c1-c1cccc(COc2ccc3c(c2)OC[C@H]3CC(=O)O)c1,2.41
9,CCn1cc(C(=O)O)c(=O)c2cc(F)c(N3CCN(C)CC3)cc21 [pefloxacin],1.98
